Screening results as filed in PubChem BioAssay.
DT40 TDP1 CPT: qHTS for Inhibitors of human tyrosyl-DNA phosphodiesterase 1 (TDP1): qHTS in cells in presence of CPT. chicken DT40 Tdp1-/-;hTDP1 cells + 20 nM CPT, ATP luminescence, 48 h. Potency, µM (titrated, usually from 46.2 µM), without a hit: top-dose activity change, negative = growth inhibition, hits mostly inhibitors. hit rate 12% among 420,000. AID 686979, 2013; also: potency is read from the fitted curve at half-maximal effect; % is scaled to controls: 0 for no effect and ±100 for the full control effect; nearly all actives have a fitted effect of over 55% in size
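Chicken DT40 Tdp1-/- cells stably complemented with human TDP1 were seeded at 400 cells/well in medium containing 20 nM camptothecin, exposed to pin-transferred compounds, and grown at 37 °C for at least 48 hr. Viability was read as ATP luminescence.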
DRD3 agonist: qHTS of D3 Dopamine Receptor Agonist: qHTS; D3R DiscoveRx beta-arrestin cells, luminescence, 90 min; AID 652048, 2013; max activation, %; hit rate 0.58% among 410,000; D(3) dopamine receptor (Homo sapiens), P35462; in the data active = max activation above about 30%; also: 0% is about no effect
Target sequence (P35462 whole entry, looked up): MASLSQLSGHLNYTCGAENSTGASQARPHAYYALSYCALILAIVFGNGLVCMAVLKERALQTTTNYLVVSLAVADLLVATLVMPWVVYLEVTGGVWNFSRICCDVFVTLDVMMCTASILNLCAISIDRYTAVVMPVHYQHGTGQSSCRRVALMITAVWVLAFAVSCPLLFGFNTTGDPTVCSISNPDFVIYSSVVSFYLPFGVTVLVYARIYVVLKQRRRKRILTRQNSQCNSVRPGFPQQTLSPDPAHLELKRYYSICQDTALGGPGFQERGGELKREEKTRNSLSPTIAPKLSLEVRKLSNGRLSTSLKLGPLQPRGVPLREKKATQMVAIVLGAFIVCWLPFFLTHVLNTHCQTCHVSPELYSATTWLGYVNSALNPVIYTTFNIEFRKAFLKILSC
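Cells at 1500/well, incubated overnight, then treated with pinned compounds (dopamine as control) for 90 min at 37 degrees C. DiscoveRx reagent added for 30 - 60 minutes at room temperature; luminescence read.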
TDP1 cell noCPT: qHTS for Inhibitors of human tyrosyl-DNA phosphodiesterase 1 (TDP1): qHTS in cells in absence of CPT | DT40 Tdp1-/- hTDP1 cells, no CPT, ATP luminescence, 48 h | Potency, µM (titrated, usually from 46.2 µM), for inactives: at the highest dose activity change, negative = growth inhibition, usual class: inhibitors | hit rate 15% among 420,000; also: potency is read from the fitted curve at half-maximal effect; % is scaled to controls: 0 for no effect and ±100 for the full control effect; nearly all actives have a fitted effect of over 55% in size
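Chicken DT40 Tdp1-/- cells complemented with human TDP1, screened without camptothecin (DMSO vehicle only), 400 cells/well. Compounds pin-transferred, cells incubated at 37 °C for at least 48 hr. Growth read as ATP-dependent luminescence (CellTiter-Glo, 30 min at RT).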
IL1B secr inh: qHTS for Inhibitors of Inflammasome Signaling: IL-1-beta AlphaLISA Primary Screen. THP-1 LPS/ATP IL-1B secretion, AlphaLISA, 16 h; hits give low values. activity change, % at 57.5 µM. hit rate 4.7% among 360,000. AID 743279, 2014; in the data active = activity change below about -50%; inconclusive = mostly about -30% to -49%; also: % is scaled to controls: 0 for no effect and ±100 for the full control effect
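THP-1 cells pretreated 1 hr with compounds (up to 57.5 uM final), then stimulated with LPS (250 ng/mL final) plus ATP (1.25 mM final); secreted IL-1B measured by AlphaLISA after 16 hr, decreased signal indicating inhibition.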
ClpP mod: qHTS Assay for Activators of ClpP; hit rate 1.9% among 340,000; purified B. subtilis ClpP, FRET peptide cleavage, 20 min; Potency, µM (highest dose often 57.5 µM), inactives show at the highest dose activity change, negative = active; ATP-dependent Clp protease proteolytic subunit (Bacillus subtilis (strain 168)), P80244; active = well fitted falling curve with a large enough effect; inconclusive = small, poorly fitted or top-dose-only effect; inactive = no such curve, though single readings can be large or run the other way; also: potency is read from the fitted curve at half-maximal effect; the source files actives as falling curves though it sought activators and does not explain the sign; nearly all actives have a fitted effect of over 65% in size
Target sequence (P80244 whole entry, looked up): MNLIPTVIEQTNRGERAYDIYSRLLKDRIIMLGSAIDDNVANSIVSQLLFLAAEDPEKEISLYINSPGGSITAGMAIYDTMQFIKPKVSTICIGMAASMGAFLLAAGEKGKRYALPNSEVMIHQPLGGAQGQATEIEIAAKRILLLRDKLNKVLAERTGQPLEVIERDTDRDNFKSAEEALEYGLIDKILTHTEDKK
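FRET quenching reversal measured ClpP activation: 10 microg/mL B. subtilis ClpP at pH 8 with the FRET-FV decapeptide, read at 430 nm after 320 nm excitation. The 20-min minus 0-min signal was scaled between DMSO/no-enzyme wells and ADEP (5.8 microM final).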
DRD3 antagonist: qHTS of D3 Dopamine Receptor Antagonist: qHTS; hit rate 2.5% among 360,000; D3R cells, DiscoveRx beta-arrestin luminescence, antagonist mode; hits give low values; AID 652054, 2013; D(3) dopamine receptor (Homo sapiens), P35462; max response, negative = inhibition, %; in the data active = max response below about -50%; inconclusive = no clear call, values can overlap the other calls; also: % is scaled to controls: 0 for no effect and ±100 for the full control effect
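Cells expressing the human receptor were seeded at 1500 cells/well, incubated overnight at 37 degrees C in 5% CO2, then exposed to library compounds with dopamine controls for 90 minutes at 37 degrees C before luminescent detection.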
The depositor's hits bear a star. This is a sample that favours compounds with a hit; in the whole collection about 21% have one here. Unless noted, calls follow the shape of the dose curve; as a rule, active = well fitted inhibition curve with a large enough effect; inconclusive = small, poorly fitted or top-dose-only effect; inactive = flat fitted curve, though single readings scatter.

Screening Cc1ccc(S(=O)(=O)N2CCN(Cc3cc(Br)ccc3O)CC2)cc1 returned DT40 TDP1 CPT 18µM*, DRD3 agonist -14, TDP1 cell noCPT inconclusive and ClpP mod 2%.
Screening CCCOC(=O)c1ccc(Oc2cn[nH]c2-c2ccc(OC)cc2O)cc1 returned DT40 TDP1 CPT 15µM*, DRD3 agonist 4, TDP1 cell noCPT 21µM*, IL1B secr inh -11, ClpP mod -4% and DRD3 antagonist 46.
For COc1ccc(-c2cn3nc(N4CCCC(C(=O)NCc5ccccc5C)C4)sc3n2)cc1 (centres undefined) the results were DT40 TDP1 CPT 13µM*, DRD3 agonist 3, TDP1 cell noCPT 10µM* and ClpP mod 0%.
CCN(CC(=O)Nc1ccc2c(c1)OCO2)Cc1nc2ccccc2c(=O)[nH]1 was read as DT40 TDP1 CPT inconclusive, DRD3 agonist -1, TDP1 cell noCPT inconclusive, IL1B secr inh -4, ClpP mod -1% and DRD3 antagonist 4.
For CC(=O)C1=C(O)C(=O)N(c2ccc(Br)cn2)C1c1ccccc1[N+](=O)[O-] (centres undefined) the results were DT40 TDP1 CPT -10%, DRD3 agonist -7, TDP1 cell noCPT -28%, IL1B secr inh 4 and DRD3 antagonist 5.
Cc1ccc(NC(=O)c2nc(S(C)(=O)=O)ncc2N(Cc2ccco2)Cc2ccco2)cc1C was read as DT40 TDP1 CPT inconclusive, DRD3 agonist -11, TDP1 cell noCPT inconclusive and ClpP mod -5%.
`Cc1nn(-c2nc(-c3ccc(F)cc3)cc(C(F)(F)F)n2)c(C)c1Br` gave DT40 TDP1 CPT inconclusive, DRD3 agonist 4, TDP1 cell noCPT 18µM* and ClpP mod 1%.
Cc1cccc([C@@H]2[C@@H]3C(=O)N(Cc4ccccc4)C(=O)[C@@H]3[C@]3(C)C(=O)N(c4cccc(Cl)c4)C(=O)N23)c1 was read as DT40 TDP1 CPT inconclusive, DRD3 agonist -5, TDP1 cell noCPT inconclusive, IL1B secr inh -1, ClpP mod 0% and DRD3 antagonist -60*.
`CN(C)CCN(CC1CCCN(Cc2ccccc2F)C1)C(=O)c1ccc(F)cc1` (centres undefined) gave DT40 TDP1 CPT 0%, DRD3 agonist -14, TDP1 cell noCPT -28%, IL1B secr inh inconclusive and DRD3 antagonist -5.
Screening CC(C)Cc1nc2oc3c(Cl)ncnc3c2c2c1CCCC2 returned DT40 TDP1 CPT inconclusive, DRD3 agonist -3, TDP1 cell noCPT inconclusive, IL1B secr inh -9 and DRD3 antagonist -26.
COc1ccc(CNC(=O)c2ccc(Cn3c(=O)c4cccn4c4cccnc43)cc2)cc1OC was read as DT40 TDP1 CPT 4%, DRD3 agonist 2, TDP1 cell noCPT -16% and ClpP mod -12%.
`O=C(CSc1ncn[nH]1)N1c2ccccc2Sc2ccccc21` gave DT40 TDP1 CPT -12%, DRD3 agonist -1, TDP1 cell noCPT -19%, IL1B secr inh -27 and DRD3 antagonist 8.
Screening Cc1cc(=S)cc(C)n1CCCn1ccnc1 returned DT40 TDP1 CPT 0%, DRD3 agonist 5, TDP1 cell noCPT 6%, IL1B secr inh 9, ClpP mod 0% and DRD3 antagonist 44.
`CCN(CC)CCNC(=O)c1cc2c(=O)n(C)c3cc(Cl)ccc3c2s1` gave DT40 TDP1 CPT inconclusive, DRD3 agonist -13, TDP1 cell noCPT 21µM* and ClpP mod 3%.
O=C1[C@@H](Oc2ccccc2)[C@@H](c2ccccc2)N1c1cccnc1 was read as DT40 TDP1 CPT inconclusive, DRD3 agonist 8, TDP1 cell noCPT 13µM*, IL1B secr inh 7, ClpP mod 0% and DRD3 antagonist 14.
For Fc1ccccc1CNc1nc(-c2cccnc2)nc2ccccc12 the results were DT40 TDP1 CPT inconclusive, DRD3 agonist -6, TDP1 cell noCPT 23µM*, IL1B secr inh -97* and DRD3 antagonist 1.
For Cc1nc(-[n+]2nc(-c3ccncc3)nn2-c2ccccc2)sc1C the results were DT40 TDP1 CPT 1.5µM*, DRD3 agonist -23, TDP1 cell noCPT 1.8µM*, IL1B secr inh inconclusive, ClpP mod 2% and DRD3 antagonist -102*.
Cc1ccc(C)c(OCC(=O)N(C)CC(=O)Nc2ccc(Cl)c(C(F)(F)F)c2)c1 was read as DT40 TDP1 CPT inconclusive, DRD3 agonist 5, TDP1 cell noCPT inconclusive, IL1B secr inh -13, ClpP mod -4% and DRD3 antagonist -18.
`CCOC(=O)N1CC=C2C(C#N)=C(N)C(C#N)(C#N)[C@H](c3ccc(OCC)c(OCC)c3)[C@H]2C1` gave DT40 TDP1 CPT inconclusive, DRD3 agonist 1, TDP1 cell noCPT -28%, IL1B secr inh -14, ClpP mod -4% and DRD3 antagonist 8.
For COc1cc2[nH]c(=O)n(CCCC(=O)NCc3ccccc3)c(=O)c2cc1OC the results were DT40 TDP1 CPT -11%, DRD3 agonist -2, TDP1 cell noCPT -9% and ClpP mod 5%.
`OCC1OC(n2ccc3c2ncn2ncnc32)C(O)C1O` (centres undefined) gave DT40 TDP1 CPT 0.37µM*, DRD3 agonist -4, TDP1 cell noCPT 0.46µM*, IL1B secr inh 66, ClpP mod -4% and DRD3 antagonist 0.
For Cc1nc2c(sc3nc(N4CCOCC4)c4c(c32)CC(C)(C)OC4)c(-c2ccccc2)c1C(=O)O the results were DT40 TDP1 CPT 26µM*, DRD3 agonist 9, TDP1 cell noCPT inconclusive, IL1B secr inh -10, ClpP mod -7% and DRD3 antagonist 27.
Screening CCN1c2ccccc2-c2nc(SCC(=O)NCc3ccc(Cl)cc3)ncc2S1(=O)=O returned DT40 TDP1 CPT inconclusive, DRD3 agonist -8, TDP1 cell noCPT inconclusive and ClpP mod 4%.
CCOc1ccc(OCCC(=O)OCC(=O)Nc2cc(OCC)c(N3CCOCC3)cc2OCC)cc1 was read as DT40 TDP1 CPT 18µM*, DRD3 agonist -3, TDP1 cell noCPT 26µM*, IL1B secr inh -13, ClpP mod 1% and DRD3 antagonist 17.
